The campaign covered roughly 1,300 compounds. About 150 (12%) were called active. Where a call stands in place of a potency, no number is given. Another 30% or so got no clear call; they are omitted. Calls come from the whole dose curve; as a rule, active = well fitted cell-killing curve with a large enough effect; inconclusive = small, poorly fitted or top-dose-only effect, or effect the other way; inactive = flat fitted curve, though single readings scatter. The sample as a whole holds a higher share of actives than the screen did.
Experiment: qHTS of small molecules that selectively kill Giardia lamblia: Hit Validation in HepG2 cytotox;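 note: compound exposure lasted overnight at 37 deg C; nearly all actives have a fitted effect of over 55% in size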
Conditions: cell viability; Potency: HepG2 cytotoxicity; series mostly up to 38.3 µM
Procedure, shortened: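 HepG2 cells seeded and incubated overnight at 37 deg C, then 23 nL compound added by pintool and incubated overnight at 37 deg C. Viability read as ATP luminescence with ATPLite after 15 min at room temperature.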
In the case of CC(C)(C)[C@H](N)C(=O)N[C@H]1CCC2C3CC=C4C[C@@H](O)CC[C@]4(C)C3CC[C@@]21C (stereo partly specified), the Potency is reported as 2.33 µM (active).
In the case of O=[N+]([O-])c1ccc(O/N=[N+](\[O-])N2CCCCC2)c([N+](=O)[O-])c1, the Potency is reported as “inactive”.
With Cc1ccc(CNC(=O)c2ccc([N+](=O)[O-])o2)cc1 the Potency was “inactive”.
For Cc1nc2ccccc2n1/N=C/c1ccc([N+](=O)[O-])s1, the Potency was 16.5 µM (active).
In the case of CCC(=O)N1CCN(c2ccc(NC(=O)c3ccc([N+](=O)[O-])o3)cc2Cl)CC1, the Potency is reported as 3.69 µM (active).
With CCN(CC)CCCNc1nc2ccccc2c2[nH]c3ccc(OC)cc3c12 the Potency was 2.61 µM (active).
In the case of NNC(=O)c1cccc(Cn2cc(Br)c([N+](=O)[O-])n2)c1, the Potency is reported as “inactive”.
In the case of Nc1nc(F)nc2c1ncn2[C@@H]1O[C@H](CO)[C@@H](O)[C@@H]1O, the Potency is reported as “inactive”.
For O=C(CN(C1CCCCC1)S(=O)(=O)c1ccc(F)cc1)NCC1CCCO1 (stereo unspecified), the Potency was 4.65 µM (active).
In the case of Cc1[nH]c2ccccc2c1C(=O)C(C)OC(=O)c1ccc([N+](=O)[O-])o1 (stereo unspecified), the Potency is reported as “inactive”.
For CCc1cccc(N=c2c([N+](=O)[O-])nn(-c3ccc4c(c3)OCCO4)n2O)c1, the Potency was “inactive”.
With O=[N+]([O-])c1cn(-c2nc(-c3ccco3)cc(C(F)(F)F)n2)cn1 the Potency was “inactive”.
For CC(=O)N1CCN(c2ccc(S(C)(=O)=O)cc2[N+](=O)[O-])CC1, the Potency was “inactive”.
In the case of O=C(Nc1ccc(-c2nc3ncccc3o2)cc1)c1ccc([N+](=O)[O-])o1, the Potency is reported as 4.65 µM (active).
In the case of CN(C(=O)c1ccc(F)c(S(=O)(=O)N2CCOCC2)c1)C1CCCCC1, the Potency is reported as “inactive”.
In the case of CC(=O)N(/N=C/c1ccc([N+](=O)[O-])o1)c1nc2ccccc2c(=O)n1-c1ccccc1, the Potency is reported as “inactive”.
With COc1cc(C2CC(=O)Oc3cc(C)c(Cl)c(C)c32)cc(OC)c1OC (stereo unspecified) the Potency was “inactive”.
With O=[N+]([O-])c1cccc(S(=O)(=O)c2ccc(NCCOCCO)c([N+](=O)[O-])c2)c1 the Potency was “inactive”.
For COc1ccc2c3n([n+]([O-])c2c1)CCN=C3c1cc(Cl)c(N)c(Cl)c1, the Potency was “inactive”.
For O=C(CCN1C(=O)c2ccccc2C1=O)NCc1ccc(F)cc1, the Potency was “inactive”.
In the case of COc1ccc(-n2nc([N+](=O)[O-])c(=NCCc3ccccc3)n2O)cc1, the Potency is reported as “inactive”.
For O=C(/C=C/c1cccc([N+](=O)[O-])c1)c1ccco1, the Potency was “inactive”.
In the case of Cn1c([N+](=O)[O-])cnc1N1CCN(c2nncs2)C1=O, the Potency is reported as “inactive”.
For CC1(C)Oc2cc3oc(-c4cc(O)cc(O)c4)cc3cc2CC1O (stereo unspecified), the Potency was 5.85 µM (active).
With COc1ccc(NS(=O)(=O)c2ccc(C)cc2)c([N+](=O)[O-])c1 the Potency was “inactive”.
For CCCCC(=O)Nc1ncc([N+](=O)[O-])s1, the Potency was “inactive”.
For Cc1ccc(C2=NCCn3c2c2ccc(C(F)(F)F)cc2[n+]3[O-])cc1, the Potency was “inactive”.
In the case of O=C(/C=C/c1ccc(O)c([N+](=O)[O-])c1)c1ccc2ccccc2c1, the Potency is reported as “inactive”.
In the case of Cc1cccnc1NC(=O)c1ccc([N+](=O)[O-])o1, the Potency is reported as “inactive”.
For COc1ccc(C(=S)NC2CCCCC2)cc1, the Potency was “inactive”.
With O=C(N/N=C/c1cc2c(cc1[N+](=O)[O-])OCO2)c1ccccn1 the Potency was “inactive”.
In the case of Nc1nc(Cl)nc2c1ncn2[C@H]1C[C@H](O)[C@@H](CO)O1, the Potency is reported as “inactive”.
For O=C(NCc1ccco1)c1ccc([N+](=O)[O-])o1, the Potency was “inactive”.
For O=[N+]([O-])c1ccc(/C=C/c2ccnc3ccccc23)c([N+](=O)[O-])c1, the Potency was “inactive”.
In the case of C[C@@H]1CN([C@H](C)CO)C(=O)c2cc(NC(=O)Nc3ccc4c(c3)OCO4)ccc2O[C@H]1CN(C)Cc1ccncc1, the Potency is reported as “inactive”.
In the case of Cc1cccc(NC(=O)c2ccc([N+](=O)[O-])s2)c1C, the Potency is reported as “inactive”.
For O=C(CSc1nnc(NC(=O)c2c(F)cccc2F)s1)Nc1ccc(F)cc1, the Potency was “inactive”.
With O=C(Nc1ncc([N+](=O)[O-])s1)c1cccc([N+](=O)[O-])c1 the Potency was 3.29 µM (active).
In the case of CN(C(=O)CSc1nc2ccccc2c(=O)n1-c1ccc(F)cc1)C1CCS(=O)(=O)C1 (stereo unspecified), the Potency is reported as “inactive”.
In the case of O=C(COc1cccnc1[N+](=O)[O-])NCc1cccs1, the Potency is reported as “inactive”.
In the case of O=[N+]([O-])c1nn(-c2ccccc2)[n+]([O-])c1N1CCN(c2ccccc2F)CC1, the Potency is reported as “inactive”.
In the case of O=C(c1ccc([N+](=O)[O-])o1)N1CCN(Cc2ccccc2)CC1, the Potency is reported as “inactive”.
For CCS(=O)(=O)CCn1c([N+](=O)[O-])cnc1C, the Potency was “inactive”.
For CCN(CC)S(=O)(=O)c1cccc(N=Nc2c(O)c3ccccc3oc2=O)c1, the Potency was “inactive”.
For N#CC1C=Cc2c(ccc3ccccc23)N1C(=O)c1ccccc1 (stereo unspecified), the Potency was “inactive”.
For Cc1[nH]n(C2=NCCS2)c(=O)c1N=Nc1cccc(C(F)(F)F)c1, the Potency was 4.65 µM (active).
For COc1cc(/C=C/c2onc(C)c2[N+](=O)[O-])cc(OC)c1OC, the Potency was “inactive”.
In the case of Nc1c(Cl)cc(C2=NCCn3c2c2ccc(C(F)(F)F)cc2[n+]3[O-])cc1Cl, the Potency is reported as “inactive”.
With O=c1c2ccccc2nc(/C=C/c2ccc([N+](=O)[O-])o2)n1CCCO the Potency was 3.69 µM (active).
For Cc1ccc(C(C(=O)NCc2ccco2)N(C(=O)CNC(=O)c2cccs2)c2c(C)cccc2C)cc1 (stereo unspecified), the Potency was “inactive”.
For NC(=O)C1CCN(c2ncccc2[N+](=O)[O-])CC1, the Potency was “inactive”.
With COc1cccc(CN=c2c([N+](=O)[O-])nn(-c3ccccc3C)n2O)c1 the Potency was “inactive”.
With Cc1cccc(NC(=O)CN2C(=O)S/C(=C\c3ccc(O)c([N+](=O)[O-])c3)C2=O)c1 the Potency was “inactive”.
In the case of Cc1ccc(N/C(C(Cl)=C(Cl)Cl)=C(/Cl)[N+](=O)[O-])c(C)c1, the Potency is reported as “inactive”.
In the case of O=c1c([N+](=O)[O-])cccn1Cc1ccccc1Cl, the Potency is reported as “inactive”.
With CC(C)(C)C(=O)N1CCN(c2ccc(NC(=O)c3ccc([N+](=O)[O-])o3)cc2)CC1 the Potency was 6.56 µM (active).
In the case of Cc1ccc(S(=O)(=O)N2CC(C(=O)O)=CC[C@H]2c2ccc(Cl)cc2)cc1, the Potency is reported as “inactive”.
For Cc1cc2nc(-c3ccc[nH]c3=O)[nH]c2cc1C, the Potency was 2.33 µM (active).
In the case of CCN1/C(=C\c2ccc3ccccc3[n+]2CC)Sc2cc(C)ccc21, the Potency is reported as 4.65 µM (active).
With CN(C(=O)CN1CCN(c2ccc([N+](=O)[O-])cn2)CC1)c1ccccc1 the Potency was “inactive”.
For N#C/C(=C\c1ccc(O)c([N+](=O)[O-])c1)C(=O)NCc1ccccc1, the Potency was “inactive”.
With COc1cc2c(cc1OC)-c1c(OC)c(OC)cc3ccnc(c13)C2=O the Potency was “inactive”.
In the case of Cc1ccc2nc(NC(=O)C3CCCN(S(=O)(=O)c4cnc[nH]4)C3)sc2c1 (stereo unspecified), the Potency is reported as “inactive”.
With COc1cc(/C=C/c2ccc3cccc(OC)c3n2)c(O)c([N+](=O)[O-])c1 the Potency was “inactive”.
In the case of Cc1cc([N+](=O)[O-])nn1Cc1ccc(F)cc1, the Potency is reported as “inactive”.
In the case of O=[N+]([O-])c1ccc(NCc2ccccc2N2CCC(CO)CC2)nc1, the Potency is reported as “inactive”.
For N#Cc1sc(NCc2cccc(Cl)c2)nc1Cl, the Potency was “inactive”.
For CC(C)(C)C1C/C(=C/c2ccccn2)C(=O)/C(=C/c2ccccn2)C1 (stereo unspecified), the Potency was 0.585 µM (active).
In the case of Clc1ccc2c(N/N=C/c3cccc(Br)c3)ccnc2c1, the Potency is reported as 11.7 µM (active).
In the case of O=C(N/N=C/c1ccc([N+](=O)[O-])o1)c1cn2ccc3ccccc3c2n1, the Potency is reported as “inactive”.
With CC(=O)c1c(COC(=O)c2ccc(F)cc2)nc2ccccc2[n+]1[O-] the Potency was “inactive”.
For NC(=S)NN=C1CCCCCCCC1, the Potency was “inactive”.
For O=C(Nc1ccc2oc(-c3ccncc3)nc2c1)c1ccc([N+](=O)[O-])o1, the Potency was 16.5 µM (active).
With Clc1ccc2oc(-c3ccccc3)cc(=NCCCN3CCOCC3)c2c1 the Potency was “inactive”.
In the case of O=C(Nc1ccc(N2CCN(C(=O)c3ccc(Cl)cc3)CC2)cc1)c1ccc([N+](=O)[O-])o1, the Potency is reported as 3.29 µM (active).
For O=C(N/N=C/c1ccc([N+](=O)[O-])o1)c1cn(-c2ccccc2)nc1-c1ccc(F)cc1, the Potency was “inactive”.
With CCn1ncc([N+](=O)[O-])c1C(=O)Nc1nc2cccc(C)c2s1 the Potency was “inactive”.
For COc1ccc(C(=O)c2c3ccccc3[n+]([O-])n2CCCN)cc1, the Potency was “inactive”.
With CCOC(=O)C1=C(C)NC(=O)NC1c1ccc([N+](=O)[O-])o1 (stereo unspecified) the Potency was “inactive”.
With CC(=O)N1CCN(c2ccc(NC(=O)c3ccc([N+](=O)[O-])o3)cc2Cl)CC1 the Potency was 9.27 µM (active).
In the case of CCc1cc(=O)oc2cc(C)cc(OCC(=O)NC3CCN(Cc4ccccc4)CC3)c12, the Potency is reported as “inactive”.
In the case of CN(C)C(=O)c1cc([N+](=O)[O-])cc([N+](=O)[O-])c1N(C)C, the Potency is reported as “inactive”.
With N#C/C(=C(/O)c1ccc([N+](=O)[O-])o1)c1nc2ccccc2[nH]1 the Potency was 3.69 µM (active).
With O=C(CCCn1cnc([N+](=O)[O-])n1)Nc1ccc(F)c(Cl)c1 the Potency was “inactive”.
For Cc1ncc([N+](=O)[O-])n1CCOC(=O)Nc1ccc(Cl)c(Cl)c1, the Potency was “inactive”.
With Cc1[nH]n(S(=O)(=O)Cc2ccccc2)c(=O)c1N=Nc1ccccc1Cl the Potency was “inactive”.
For C=CCn1c(C)cc(C(=O)COc2ccc(C)nc2[N+](=O)[O-])c1C, the Potency was “inactive”.
In the case of CC1C/C(=C/c2ccncc2)C(=O)/C(=C/c2ccncc2)C1 (stereo unspecified), the Potency is reported as 2.07 µM (active).
In the case of Cc1ncc([N+](=O)[O-])n1CCOC(=O)NC(NCc1cccnc1)C(Cl)(Cl)Cl (stereo unspecified), the Potency is reported as “inactive”.
With O=C(COc1cccnc1[N+](=O)[O-])NCCc1ccc(Cl)cc1Cl the Potency was “inactive”.
With O=C(CSc1ccsc1[N+](=O)[O-])NC1CCCC1 the Potency was “inactive”.
For O=[N+]([O-])c1ccc(N2CCN(Cc3ccc([N+](=O)[O-])o3)CC2)cc1, the Potency was “inactive”.
For Cc1ccc(CNC(=O)c2cc(-c3ccccc3C)n(CC3CC(c4cccc([N+](=O)[O-])c4)=NO3)n2)cc1 (stereo unspecified), the Potency was “inactive”.
For O=C(O)c1cccc(S(=O)(=O)N(Cc2ccccc2)c2ccccc2Cl)c1, the Potency was “inactive”.
With O=C(NCc1ccco1)NC(=O)c1csc([N+](=O)[O-])c1 the Potency was “inactive”.
For CCN(c1ccccc1)S(=O)(=O)c1cccc(C(=O)OCc2nc3sc(C)c(C)c3c(=O)[nH]2)c1, the Potency was “inactive”.

From PubChem BioAssay AID588382 (National Center for Advancing Translational Sciences (NCATS), 2011)
Potency is the fitted concentration of half-maximal effect.
